Screen size: about 47,000 compounds; about 95 (0.2%) were called active. Rule as the data show it: active = inhibition above about 30%; inactive = the rest. Shown is part of a subset that was picked to be rich in actives.
Target: Ubiquitin carboxyl-terminal hydrolase isozyme L1 (Homo sapiens) (UniProt P09936)
Experiment: inhibitors of human UCHL1 deubiquitinase (AID 1645859)
Details: purified UCHL1, Ub-rhodamine cleavage fluorescence; at 20 µM; active compounds read high

Ubiquitin carboxyl-terminal hydrolase isozyme L1 (Homo sapiens), sequence (P09936 whole entry, looked up): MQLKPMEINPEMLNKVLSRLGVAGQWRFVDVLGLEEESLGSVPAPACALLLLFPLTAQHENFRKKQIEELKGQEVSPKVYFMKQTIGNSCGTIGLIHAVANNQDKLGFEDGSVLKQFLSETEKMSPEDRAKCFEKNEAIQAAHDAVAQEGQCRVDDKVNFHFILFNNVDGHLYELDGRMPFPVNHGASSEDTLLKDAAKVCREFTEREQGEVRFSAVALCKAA

SMILES | inhibition
CC(C)c1cc(N2CCCCC2)nc(-c2ccccn2)n1 | -3.77% (inactive)
O=C(Cn1cnc(S(=O)(=O)N2CCOCC2)c1)Nc1cccc(Cl)c1 | 2.46% (inactive)
CC(C)(C)CN1CC[C@H](c2nnc(-c3cccnc3)o2)C1 | -3.12% (inactive)
CC1(C)CC(=O)N(CC(=O)N2CCCCC2)c2ccccc2S1(=O)=O | 0.351% (inactive)
CCC(=O)c1c(-c2ccc(F)cc2)c2c3n(c(-c4ccc(Cl)c(Cl)c4)cn13)CCCC2 | 3.03% (inactive)
COc1ccc(CN=C2NS(=O)(=O)C(c3ccc(F)cc3)=C2C)cc1OC | -4.12% (inactive)
COc1ccc(C(Nc2ccc(S(=O)(=O)NCC3CCCO3)cc2)C(=O)NCC2CCCO2)cc1 (stereo unspecified) | 1.49% (inactive)
COCC(=O)N1CCCC2(COCCN(CCN(C)C)C2)C1 (stereo unspecified) | 0.844% (inactive)
O=C(O)C1CCCN1Cc1c(-c2cccs2)nc2ccccn12 (stereo unspecified) | -7.21% (inactive)
Cc1cc(NC(=O)c2ccc(C(=O)N(C3CCCCC3)C3CCCCC3)cc2)cc(C)c1O | 4.77% (inactive)
COc1ccccc1C(=O)NCC(c1ccc2c(c1)CCCN2C)N1CCCC1 (stereo unspecified) | -73.4% (inactive)
CC(C)Cc1ncc(CCCN=C(N)N)[nH]c1=O | -8.33% (inactive)
O=C(N[C@@H]1CN(Cc2nccs2)[C@@H]2COC[C@@H]21)C1CCC1 | -3.31% (inactive)
Cc1ccc(C(=O)N2CCN3Cc4ccccc4N(C)CC3C2)cc1 (stereo unspecified) | -155% (inactive)
O=C(NC1CC1)c1cn(-c2cc(-c3nc(C4CC4)no3)ccn2)cn1 | 2.22% (inactive)
Cc1c(NC(=O)c2ccc(C(C)(C)C)cc2)c(-n2cnnc2)nn1C | -0.768% (inactive)

SMILES | inhibition
CCN1CCN(c2ncc(C(=O)Nc3ccc(F)cc3)c(C)n2)CC1 | -0.515% (inactive)
CC(C)NC(=O)[C@H]1CCS(=O)(=O)[C@@H]2CN(Cc3ccccc3)C[C@H]12 | 3.58% (inactive)
COc1ccc(C)cc1NC(=O)c1coc(NC(=O)c2ccco2)n1 | -2.46% (inactive)
Cc1cc(C)c2c(C)c(C(=O)NCc3csc(C)n3)oc2c1 | -0.0316% (inactive)
O=C(Cn1cnc2cc3c(cc21)OCCO3)NCCc1ccccc1 | -0.00331% (inactive)
CC(C)[C@H](NC(=O)[C@@H]1Cc2c([nH]c3ccccc23)C2c3ccccc3C(=O)N21)C(=O)NCCc1ccccc1 (stereo partly specified) | 0.101% (inactive)
COc1ccc(C)cc1NC(=O)NC1(c2nc(C)no2)CCCCC1 | -4.28% (inactive)
Cc1nnc2ccc(-c3ccc(NC(=O)c4ccc(Br)o4)cc3)nn12 | 7.55% (inactive)
CNC(=O)C1(C)CN(C(=O)c2ccc3ncccc3c2)CCO1 (stereo unspecified) | -0.883% (inactive)
Cc1ccc(C)c(CSC2=NCCN2C(=O)c2ccco2)c1 | -0.972% (inactive)
O=C1CC2(C(=O)N(Cc3cccc(Cl)c3)c3ccccc32)c2cn[nH]c2N1 (stereo unspecified) | -5.23% (inactive)
Oc1cccc2nc3c(O)cccc3nc12 | 28.5% (inactive)
Cc1nnc(OCC(=O)Nc2ccc(OC(F)(F)F)cc2)c2ccccc12 | 8.69% (inactive)
CCCCCCSc1ncnc2c1sc1nc(-c3ccccc3)c3c(c12)CC(C)(C)OC3 | -2.54% (inactive)
O=C(Nc1ccc(F)cc1)c1cc(CN2CCOCC2)on1 | 1.96% (inactive)

Source: PubChem BioAssay AID1645859 (Buhrlage Lab, Dana-Farber Cancer Institute and Novartis …, 2021)
